Experimental data from PubChem BioAssay AID1159580 (chemical genetic matrix, 2015).
Screen size: about 5,500 compounds; about 2,000 (36%) were called active. Roughly 18% stayed inconclusive and do not appear here. No stated cut-off is given here; in the data, active means normalized growth mostly below about 0.91 (no sharp cut-off); inconclusive means no clear call, values can overlap the other calls; inactive means mostly above about 0.92. The list shows a part of the results.

Experiment: chemical genetic growth profiling, strain panel (AID 1159580);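 further: tested at 20 µM; growth read once vehicle control cultures reached saturation at 30 °C; 1 = growth at the plate median or of vehicle wells; lower values mean less growth of the strain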
Settings: S. cerevisiae deletion strains, growth OD
[1] = locus YAL021C, strain ccr4, hits give low values
[2] = locus YAL026C, strain drs2, hits give low values
[3] = locus YAL030W, strain snc1, hits give low values
[4] = locus YBL061C, strain skt5, hits give low values
[5] = locus YBR009C, strain hhf1, hits give low values
[6] = locus YBR023C, strain chs3, hits give low values
[7] = locus YBR171W, strain sec66, hits give low values
[8] = locus YBR231C, strain swc5, hits give low values
[9] = locus YBR279W, strain paf1, hits give low values
[10] = locus YCL011C, strain gbp2, hits give low values
[11] = locus YCL016C, strain dcc1, hits give low values
[12] = locus YCL069W, strain vba3, hits give low values
[13] = locus YCR088W, strain abp1, hits give low values
[14] = locus YDL005C, strain med2, hits give low values
[15] = locus YDL040C, strain nat1, hits give low values
[16] = locus YDR001C, strain nth1, hits give low values
[17] = locus YDR069C, strain doa4, hits give low values
[18] = locus YDR137W, strain rgp1, hits give low values
[19] = locus YDR159W, strain sac3, hits give low values
[20] = locus YDR297W, strain sur2, hits give low values
[21] = locus YDR334W, strain swr1, hits give low values
[22] = locus YDR335W, strain msn5, hits give low values
[23] = locus YDR392W, strain spt3, hits give low values
[24] = locus YEL003W, strain gim4, hits give low values
[25] = locus YEL037C, strain rad23, hits give low values
[26] = locus YEL061C, strain CIN8 (second series), hits give low values
[27] = locus YER015W, strain faa2, hits give low values
[28] = locus YER016W, strain bim1, hits give low values
[29] = locus YER111C, strain swi4, hits give low values
[30] = locus YER155C, strain BEM2 (second series), hits give low values
[31] = locus YFR010W, strain ubp6, hits give low values
[32] = locus YGL167C, strain pmr1, hits give low values
[33] = locus YGL173C, strain kem1, hits give low values
[34] = locus YGL227W, strain vid30, hits give low values
[35] = locus YGL240W, strain doc1, hits give low values
[36] = locus YGL253W, strain hxk2, hits give low values
[37] = locus YHR013C, strain ard1, hits give low values
[38] = locus YHR027C, strain rpn1, hits give low values
[39] = locus YHR030C, strain SLT2, hits give low values
[40] = locus YHR079C, strain IRE1, hits give low values
[41] = locus YHR142W, strain chs7, hits give low values
[42] = locus YJL092W, strain hpr5, hits give low values
[43] = locus YJL095W, strain BCK1 (second series), hits give low values
[44] = locus YJL095W, strain BCK1, hits give low values
[45] = locus YJL115W, strain asf1, hits give low values
[46] = locus YJL129C, strain trk1, hits give low values
[47] = locus YJL154C, strain vps35, hits give low values
[48] = locus YJL164C, strain tpk1, hits give low values
[49] = locus YJL166W, strain qcr8, hits give low values
[50] = locus YJL187C, strain SWE1, hits give low values
[51] = locus YJR066W, strain TOR1, hits give low values
[52] = locus YKL160W, strain elf1, hits give low values
[53] = locus YKR026C, strain gcn3, hits give low values
[54] = locus YKR091W, strain srl3, hits give low values
[55] = locus YLL001W, strain dnm1, hits give low values
[56] = locus YLL026W, hits give low values
[57] = locus YLL041C, strain sdh2, hits give low values
[58] = locus YLR027C, strain aat2, hits give low values
[59] = locus YLR113W, strain HOG1, hits give low values
[60] = locus YLR221C, strain rsa3, hits give low values
[61] = locus YLR258W, strain gsy2, hits give low values
[62] = locus YLR262C, strain YPT6 (second series), hits give low values
[63] = locus YLR320W, strain mms22, hits give low values
[64] = locus YLR342W, strain FKS1, hits give low values
[65] = locus YLR357W, strain rsc2, hits give low values
[66] = locus YLR370C, strain arc18, hits give low values
[67] = locus YLR384C, strain iki3, hits give low values
[68] = locus YML120C, strain ndi1, hits give low values
[69] = locus YMR058W, strain fet3, hits give low values
[70] = locus YMR129W, hits give low values
[71] = locus YMR205C, strain PFK2, hits give low values
[72] = locus YMR231W, strain pep5, hits give low values
[73] = locus YNL071W, strain lat1, hits give low values
[74] = locus YNL183C, strain NPR1, hits give low values
[75] = locus YNL209W, strain ssb2, hits give low values
[76] = locus YNL248C, strain rpa49, hits give low values
[77] = locus YNL322C, strain KRE1 (second series), hits give low values
[78] = locus YNR049C, strain mso1, hits give low values
[79] = locus YOR001W, strain rrp6, hits give low values
[80] = locus YOR070C, strain gyp1, hits give low values
[81] = locus YOR080W, strain dia2, hits give low values
[82] = locus YOR083W, strain WHI5, hits give low values
[83] = locus YOR106W, strain vam3, hits give low values
[84] = locus YOR231W, strain MKK1, hits give low values
[85] = locus YOR265W, strain rbl2, hits give low values
[86] = locus YOR270C, strain vph1, hits give low values
[87] = locus YOR290C, strain snf2, hits give low values
[88] = locus YPL051W, strain arl3, hits give low values
[89] = locus YPL078C, strain atp4, hits give low values
[90] = locus YPL106C, strain sse1, hits give low values
[91] = locus YPL240C, strain hsp82, hits give low values
[92] = locus YPL256C, strain CLN2, hits give low values

Measured: normalized growth

CC(=O)[C@]1(O)Cc2c(O)c3c(c(O)c2[C@@H](O[C@H]2C[C@H](N)[C@H](O)[C@H](C)O2)C1)C(=O)c1ccccc1C3=O
active: locus YAL040C, strain CLN3, hits give low values 0.208 | locus YCL061C, strain MRC1 (second series), hits give low values 0.0781 | locus YDR150W, strain NUM1, hits give low values 0.0885 | locus YDR363W, strain ESC2, hits give low values 0.478 | locus YER002W, strain NOP16, hits give low values 0.193 | locus YGR229C, strain SMI1, hits give low values 0.0661 | locus YJR075W, strain HOC1, hits give low values 0.0942 | locus YMR263W, strain SAP30, hits give low values 0.785 | locus YNL128W, strain TEP1, hits give low values 0.18 | locus YNL153C, strain GIM3, hits give low values 0.59 | locus YNL175C, strain NOP13, hits give low values 0.178 | locus YNL197C, strain WHI3, hits give low values 0.183 | locus YNL224C, strain SQS1, hits give low values 0.165 | locus YOR083W, strain WHI5 (second series), hits give low values 0.178 | locus YPL055C, strain LGE1, hits give low values 0.0958 | locus YPL241C, strain CIN2, hits give low values 0.0639

COc1cccc2c1C(=O)c1c(O)c3c(c(O)c1C2=O)C[C@@](O)(C(=O)CO)C[C@@H]3O[C@H]1C[C@H](N)[C@@H](O)[C@H](C)O1
inactive: [7] 0.985 | [9] 0.958 | [12] 0.965 | [13] 0.953 | [14] 0.951 | [15] 0.947 | [16] 0.937 | locus YDR195W, strain ref2 1.09 | [22] 0.928 | [23] 0.906 | [24] 0.955 | [25] 0.991 | [26] 0.982 | [29] 0.988 | [32] 0.969 | [33] 0.997 | [39] 1.01 | [40] 0.994 | [44] 0.958 | [47] 0.952 | [50] 0.93 | [51] 0.948 | [53] 0.926 | [54] 0.943 | [59] 0.91 | [66] 0.96 | [67] 0.977 | [70] 0.963 | [72] 0.967 | [74] 0.935 | [77] 0.943 | [78] 0.937 | [84] 0.997 | [92] 0.981
active: [1] 0.648 | [2] 0.894 | [3] 0.891 | [4] 0.888 | [5] 0.552 | [6] 0.894 | [8] 0.692 | [10] 0.845 | [11] 0.753 | locus YCL061C, strain MRC1, hits give low values 0.897 | [17] 0.848 | [18] 0.846 | [19] 0.501 | [20] 0.906 | [21] 0.78 | [27] 0.801 | [28] 0.862 | [30] 0.595 | [31] 0.867 | [34] 0.889 | [35] 0.488 | [36] 0.576 | [37] 0.635 | [38] 0.854 | [41] 0.84 | [42] 0.855 | [43] 0.913 | [45] 0.682 | [46] 0.337 | [48] 0.737 | [49] 0.59 | [52] 0.75 | [55] 0.875 | [56] 0.851 | [57] 0.918 | [58] 0.821 | [60] 0.759 | [61] 0.834 | [62] 0.826 | [63] 0.312 | [64] 0.873 | [65] 0.785 | [68] 0.794 | [69] 0.806 | locus YMR125W, strain sto1, hits give low values 0.825 | [71] 0.634 | [73] 0.689 | [75] 0.899 | [76] 0.177 | [79] 0.875 | [80] 0.863 | [81] 0.89 | [82] 0.804 | [83] 0.682 | [85] 0.879 | [86] 0.766 | [87] 0.78 | [88] 0.8 | [89] 0.785 | [90] 1.2 [resistant] | [91] 0.926

COc1cccc2c1C(=O)c1c(O)c3c(c(O)c1C2=O)C[C@@](O)(C(=O)CO)C[C@@H]3OC1C[C@H](N)[C@H](O)[C@H](C)O1 (some centres undefined)
inactive: [7] 0.928 | [23] 0.919 | [33] 1.01 | [90] 1.14
active: [1] 0.166 | [2] 0.696 | [3] 0.691 | [4] 0.708 | [5] 0.282 | [6] 0.676 | [8] 0.342 | [9] 0.681 | [10] 0.636 | [11] 0.37 | [12] 0.718 | [13] 0.767 | [14] 0.701 | [15] 0.762 | [16] 0.878 | [17] 0.595 | [18] 0.572 | [19] 0.221 | locus YDR195W, strain ref2 1.23 [resistant] | [20] 0.606 | [21] 0.337 | [22] 0.431 | [24] 0.603 | [25] 0.864 | [26] 0.607 | [27] 0.49 | [28] 0.481 | [29] 0.766 | [30] 0.515 | [31] 0.65 | [32] 0.905 | [34] 0.429 | [35] 0.246 | [36] 0.247 | [37] 0.35 | [38] 0.496 | [39] 0.778 | [40] 0.79 | [41] 0.538 | [42] 0.691 | [43] 0.622 | [44] 0.781 | [45] 0.319 | [46] 0.138 | [47] 0.732 | [48] 0.439 | [49] 0.302 | [50] 0.643 | [51] 0.787 | [52] 0.56 | [53] 0.849 | [54] 0.869 | [55] 0.545 | [56] 0.623 | [57] 0.602 | [58] 0.543 | [59] 0.779 | [60] 0.475 | [61] 0.565 | [62] 0.533 | [63] 0.176 | [64] 0.622 | [65] 0.49 | [66] 0.902 | [67] 0.651 | [68] 0.676 | [69] 0.509 | [70] 0.828 | [71] 0.513 | [72] 0.246 | [73] 0.272 | [74] 0.801 | [75] 0.656 | [76] 0.107 | [77] 0.886 | [78] 0.798 | [79] 0.469 | [80] 0.569 | [81] 0.627 | [82] 0.572 | [83] 0.214 | [84] 0.815 | [85] 0.619 | [86] 0.24 | [87] 0.589 | [88] 0.481 | [89] 0.534 | [91] 0.544 | [92] 0.757
